These results are taken from PubChem BioAssay.

Each structure is given as a SMILES string. Activity calls are given as the source filed them.

One test has as its target Albumin (Bos taurus) (UniProt P02769). Briefly: bovine serum albumin binders on microarray, profiling panel, artefact control for SMM control protein annotation, biochemical, small-molecule microarray, Alexa647 label, 635/667 nm fluorescence (AID 1118).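 Further: score merges 667 nm emission intensity and signal-to-noise per printed compound spot.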 As to conditions: BSA-A647 binding, fluorescence 635 nm, higher = more signal.
A short description of test [1]: small-molecule microarray binders of probe aXIP, primary screen, biochemical, NeuroSMM set, 635/667 nm fluorescence (AID 1119).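 Further: probe is the protein aXip251-270 applied at 1 µg/mL to compound-printed slides; binding of probe to printed compounds measured as 667 nm fluorescence plus signal to noise.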 Conditions: higher = more signal, called active from +8 up or from −8 down.
Test [2] is described as follows: small-molecule binders of probe aNOTCH3, primary screen, biochemical, small-molecule microarray, 635/667 nm fluorescence (AID 1120).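 Further: probe is a biotin-tagged antibody raised against NOTCH3 rather than NOTCH3 protein; score merges spot fluorescence near 667 nm with spot signal to noise.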 As to conditions: higher = more signal.
The nature of test [3]: small-molecule binders of probe aNOTCH2, primary screen, biochemical, small-molecule microarray, 635/667 nm fluorescence (AID 1121).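 Further: score merges feature fluorescence read at 667 nm with its signal to noise.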 Conditions: higher = more signal.
For test [4], the target named is Carbonic anhydrase 2 (Homo sapiens) (UniProt P00918). The test is described as follows: CAII small-molecule binders, profiling panel, biochemical, small-molecule microarray, Alexa647-labelled CAII (AID 1122). Conditions: CAII-A647 binding fluorescence, higher = more signal.
Test [5] can be described thus: COS7 lysate on small-molecule microarray, probe aHis, 635 nm (AID 1123).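 Further: z-score combines 667nm fluorescence intensity with signal-to-noise per printed compound spot.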 As to conditions: COS7 cell lysate, fluorescence, higher = more signal.
Test [6] is described as follows: compound binding in COS7 lysate, probe aLAP1, primary screen, cell lysate, small-molecule microarray (AID 1124).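 Further: lysate comes from COS7 cells expressing LAP1 and is applied at 0.3 µg/mL; score merges spot fluorescence near 667 nm with signal-to-noise over triplicate slides.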 Conditions: probe aLAP1, fluorescence, higher = more signal.
The test system of the next test is Sam68 (KHDRBS1). The test is described as follows: Sam68 small-molecule binders, primary screen, biochemical, small-molecule microarray, 635 nm fluorescence (AID 1125).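 Further: score merges 667 nm channel intensity with signal to noise over triplicate slides.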 As to conditions: small-molecule microarray binding, higher = more signal.
For test [7], the system named is Chordin-like protein 2 (CHRDL2). Briefly: CHRDL2 small-molecule binders, primary screen, biochemical, small-molecule microarray, 635 nm fluorescence (AID 1126).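 Further: printed compound slides probed with Chrdl2 protein at 4 µg/mL for 1 h at 4 C; score merges 667 nm emission intensity with signal to noise over three replicate slides.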 As to conditions: small-molecule microarray binding, fluorescence 635 nm; higher = more signal.
Test [8] addresses Concanavalin-A (Canavalia ensiformis) (UniProt P02866). Briefly: ConA small-molecule binders, primary screen, artefact control for SMM control protein annotation, biochemical, small-molecule microarray, Alexa647 label, 635 nm (AID 1127).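 Further: z combines 667 nm emission intensity with signal-to-noise across three replicate slides.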 Conditions: ConA-A647 binding fluorescence, higher = more signal.

Concanavalin-A (Canavalia ensiformis), sequence (P02866 whole entry, looked up): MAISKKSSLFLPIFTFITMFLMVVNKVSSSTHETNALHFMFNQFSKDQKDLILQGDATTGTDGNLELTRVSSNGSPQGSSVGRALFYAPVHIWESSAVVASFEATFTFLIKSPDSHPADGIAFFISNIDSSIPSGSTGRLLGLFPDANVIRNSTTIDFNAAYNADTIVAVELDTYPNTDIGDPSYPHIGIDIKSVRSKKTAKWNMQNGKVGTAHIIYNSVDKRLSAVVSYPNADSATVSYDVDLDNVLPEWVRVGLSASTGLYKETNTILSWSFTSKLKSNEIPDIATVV
Albumin (Bos taurus), sequence (P02769 whole entry, looked up): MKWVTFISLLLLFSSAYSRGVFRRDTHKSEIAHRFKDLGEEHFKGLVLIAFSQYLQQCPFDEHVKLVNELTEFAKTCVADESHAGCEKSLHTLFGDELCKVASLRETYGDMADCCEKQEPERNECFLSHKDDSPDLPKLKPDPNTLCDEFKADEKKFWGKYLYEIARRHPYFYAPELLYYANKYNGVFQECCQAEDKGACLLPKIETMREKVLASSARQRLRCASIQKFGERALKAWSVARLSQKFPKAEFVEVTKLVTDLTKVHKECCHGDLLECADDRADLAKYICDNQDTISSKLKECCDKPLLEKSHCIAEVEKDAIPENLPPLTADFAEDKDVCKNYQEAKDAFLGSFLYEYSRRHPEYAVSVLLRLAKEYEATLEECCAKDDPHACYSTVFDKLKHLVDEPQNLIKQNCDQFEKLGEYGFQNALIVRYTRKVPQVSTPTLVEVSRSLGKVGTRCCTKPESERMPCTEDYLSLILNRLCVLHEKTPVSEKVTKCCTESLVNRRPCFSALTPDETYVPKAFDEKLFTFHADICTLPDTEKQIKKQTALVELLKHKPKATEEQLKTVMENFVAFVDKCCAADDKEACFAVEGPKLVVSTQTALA

As for `CCOC(=O)C1=CCC(c2cc3ccccc3[nH]2)N(CCN2CC(C(=O)OCC)=CCC2c2cc3ccccc3[nH]2)C1` (stereo not given), the composite z-score is 0.656 with Albumin (Bos taurus); 0.15 in [2]; -0.108 in test [3]; 0.521 in [4]; 4.05 in [5]; 0.674 in test [6]. Besides, the figures for the composite z-score (in the test with Sam68 (KHDRBS1); in test [7]; in [8]) were 1.29, 0.106 and 1.14, respectively. Moreover, the composite Z-score in test [1] was 0.0551 (inactive).
In the case of `COc1ccc([Si](C)(C)[C@H]2[C@H](CC(=O)N3CCC[C@H]3CO)O[C@@]3(C(=O)N(Cc4ccc(N5CCCCC5=O)cc4)c4ccccc43)[C@@H]2C)cc1`, the composite z-score is 0.664 with Albumin (Bos taurus); 0.212 in test [2]; -0.108 in test [3]; 0.292 in test [4]; 1.27 in test [5]; 0.0516 in test [6]. The composite z-score in the test with Sam68 (KHDRBS1) was 1.3; in test [7], 0.824; in test [8], 1.18. The composite Z-score in [1] is -0.765 (inactive).
Turning to `C[C@@H]1NC(=O)C([C@@H](C)OCc2ccccc2)NC(=O)[C@@]23C(=O)N[C@@H](Cc4ccccc4)C2[C@H](C)[C@@]2(C)O[C@H]2C3/C=C/C/C=C\CNC1=O` (stereo not given in full), the composite z-score with Albumin (Bos taurus) was -1.17; in test [2], -0.222; in test [3], -0.125; in test [4], 0.61; in test [5], -0.13; in test [6] it was 0.0711. In addition, the composite z-score was -0.503 in the test with Sam68 (KHDRBS1), 0.209 in test [7] and -0.928 in test [8]. In test [1], the composite Z-score was 2.08 (inactive).
On to `COc1ccc([Si](C)(C)[C@@H]2[C@@H](CC(=O)N3Cc4ccccc4C[C@H]3CO)O[C@]3(C(=O)N(Cc4ccc(N5CCOC5=O)cc4)c4ccccc43)[C@H]2C)cc1`, for which the composite z-score was -0.289 in the test with Albumin (Bos taurus); 0.0803 in test [2]; -0.128 in [3]; 0.624 in test [4]; 1.12 in [5]; 0.313 in test [6]. For the same molecule, the composite z-score with Sam68 (KHDRBS1) was found to be 1.27; in test [7], 1.26; in test [8], 1.16. In addition, in [1], the composite Z-score was 1.54 (inactive).
For `CN(C)CCCCNC(=O)[C@H]1C[C@H]2C(=O)N3CCC[C@H]3C(=O)N2[C@H]1c1cccc(OCCO)c1`, the composite z-score is -0.115 with Albumin (Bos taurus); 0.234 in test [2]; -0.117 in test [3]; 0.519 in test [4]; 1.12 in [5]; 0.392 in test [6]. The composite z-score with Sam68 (KHDRBS1) is 1.04; in test [7], -0.52; in test [8], 0.794. Besides, in [1], the composite Z-score was 1.68 (inactive).
On to `CC(C)[Si](C#CCCc1ccccc1)(O[C@H](c1ccccc1)c1cn(Cc2ccccc2)nn1)C(C)C`, for which the composite z-score is 0.246 with Albumin (Bos taurus); 0.073 in test [2]; -0.115 in test [3]; 0.204 in test [4]; 1.12 in test [5]; 0.0218 in test [6]. Further, the composite z-score was found to be 1.02 with Sam68 (KHDRBS1), 0.721 in test [7] and 0.949 in test [8]. In addition, in test [1], the composite Z-score was 0.546 (inactive).
For the molecule `CC(C)c1nc2cc(Br)ccc2c(=O)o1`, the composite z-score in the test with Albumin (Bos taurus) is 0.915; in test [2], 0.0493; in test [3] it was -0.0424; in test [4], 0.738; in test [5] it was 0.92; in test [6], 0.0912. The composite z-score in the test with Sam68 (KHDRBS1) was 0.711; in test [7], -0.552; in test [8], 1.09. In addition, the composite Z-score in test [1] was 0.19 (inactive).
For the molecule `Cc1ccc(F)cc1S(=O)(=O)N[C@H]1CCN(Cc2ccc(OC(C)C)cc2)C1`, the composite z-score with Albumin (Bos taurus) is -0.052; in test [2], -0.0244; in test [3], -0.19; in test [4], 0.231; in [5] it was 1.89; in test [6] it was 0.659. Moreover, the composite z-score in the test on Sam68 (KHDRBS1) was 0.65; in [7], 0.544; in [8] it was -0.201. Also, the composite Z-score in test [1] is -0.058 (inactive).
Consider `NC(=O)N1C(=O)C2C(C1=O)C1C=C(CCCO)C2C(C2CC2)N1Cc1sc2ccccc2c1Cl` (stereo not given), for which the composite z-score with Albumin (Bos taurus) was 0.758; in test [2], -0.0362; in [3], -0.15; in test [4], 0.616; in test [5] it was 1.19; in [6], 0.979. Moreover, the composite z-score was 1.15 in the test with Sam68 (KHDRBS1), -0.0285 in test [7] and 1.11 in [8]. In test [1], the composite Z-score is 0.121 (inactive).
Regarding `CCOC(=O)C1=CC[C@@H](c2ccccc2)N(S(=O)(=O)c2ccc(C)cc2)[C@H]1c1ccccc1I`, the composite z-score with Albumin (Bos taurus) was 0.856; in test [2], 1.02; in test [3], -0.0226; in test [4] it was 0.649; in test [5], 0.842; in test [6] it was 0.748. The composite z-score with Sam68 (KHDRBS1) is 0.875; in [7], -0.131; in test [8] it was 1.01. In addition, the composite Z-score in test [1] was 0.008 (inactive).
Turning to `COc1ccc([Si](C)(C)[C@@H]2[C@@H](CC(=O)N(CCO)Cc3ccccc3)O[C@]3(C(=O)N(Cc4ccc(N5C(=O)c6cccc7cccc5c67)cc4)c4ccccc43)[C@H]2C)cc1`, the composite z-score with Albumin (Bos taurus) was -0.806; in test [2], 0.0496; in test [3], -0.126; in [4], 0.283; in test [5], 1.12; in test [6], 0.284. Also, the values for the composite z-score (with Sam68 (KHDRBS1); in [7]; in test [8]) were 0.956, 0.307 and 1.12, respectively. Further, the composite Z-score in test [1] is 0.267 (inactive).
In the case of `C=C(C)[C@@H]1CC=C(C(O)C2C=CC3C(=O)N(c4ccccc4)C(=O)C3N2Nc2ccc([N+](=O)[O-])cc2)CC1` (stereo not given in full), the composite z-score in the test with Albumin (Bos taurus) worked out at 0.83; in test [2] it was 0.0254; in test [3], 0.09; in test [4] it was 0.558; in [5] it was 2.92; in test [6], 0.22. Moreover, the composite z-score in the test on Sam68 (KHDRBS1) worked out at 1.32; in [7], 0.077; in test [8], 0.246. Also, the composite Z-score in [1] was 0.115 (inactive).
